Results filed as inconclusive are left out. Unmarked numbers belong to inactive results. Calls follow the shape of the dose curve; as a rule, active = well fitted curve in the direction sought with a large enough effect; inconclusive = small, poorly fitted or top-dose-only effect, or another doubt; inactive = no such curve, though single readings can be large or run the other way.
The compounds below were run against Polyunsaturated fatty acid lipoxygenase ALOX15 (Homo sapiens) (UniProt P16050) (assay: Counterscreen qHTS for inhibitors of human arachidonate 12S-lipoxygenase (ALOX12): ALOX15 Assay). Settings: purified ALOX15 enzyme activity; series mostly up to 110 µM; activity change, negative = inhibition: at the top concentration.
Sequence of Polyunsaturated fatty acid lipoxygenase ALOX15 (Homo sapiens) (P16050 whole entry, looked up): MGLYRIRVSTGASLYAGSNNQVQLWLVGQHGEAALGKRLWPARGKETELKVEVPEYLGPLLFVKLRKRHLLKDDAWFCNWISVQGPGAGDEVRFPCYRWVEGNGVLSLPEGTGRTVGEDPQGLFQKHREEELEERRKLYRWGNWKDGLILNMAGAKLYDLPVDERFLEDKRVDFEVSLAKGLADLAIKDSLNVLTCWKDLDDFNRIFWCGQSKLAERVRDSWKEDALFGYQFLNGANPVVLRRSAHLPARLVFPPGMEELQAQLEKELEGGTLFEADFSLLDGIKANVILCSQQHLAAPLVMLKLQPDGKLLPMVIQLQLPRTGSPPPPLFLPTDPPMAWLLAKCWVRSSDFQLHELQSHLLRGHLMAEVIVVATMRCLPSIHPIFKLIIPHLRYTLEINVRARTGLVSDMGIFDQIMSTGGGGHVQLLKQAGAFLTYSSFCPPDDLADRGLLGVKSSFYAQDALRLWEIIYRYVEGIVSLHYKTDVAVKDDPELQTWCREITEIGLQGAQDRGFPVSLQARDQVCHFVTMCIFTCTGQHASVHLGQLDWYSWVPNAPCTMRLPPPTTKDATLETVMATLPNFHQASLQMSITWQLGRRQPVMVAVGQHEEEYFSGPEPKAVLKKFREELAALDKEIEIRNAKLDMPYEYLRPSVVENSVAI
How it was run: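 Xylenol orange–ferric complex formation, read as the 573 nm to 405 nm absorbance ratio, tracks product from 50 uM arachidonic acid turned over for 30 min at RT. Enzyme is 40 nM ALOX15, pH 7.5 HEPES buffer, compound-preincubated 15 min.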
Also: 0% is about no effect.

Compound | activity change, negative = inhibition
O=C1NCCN1C1CCN(Cc2ccc(F)cc2)CC1 | -7.78% [at 146 µM]
CC(=O)N1CCN(c2ccc(Cl)nn2)C(=O)C1 | -19.6% [at 146 µM]
CN1CC(=O)N(c2ccc(Cl)cc2)Cc2c(NCC3CC3)ncnc21 | -18.4%
C[C@H](C(=O)N1Cc2ccccc2CC2(CCN(Cc3ccncc3)C2)C1)c1ccccc1 (stereo partly drawn) | -13.1%
CC(=O)N1CCN(c2ncnc3c2CN(C2CCCNCC2)C(=O)CN3C)CC1 (stereo not drawn) | -3.89%
Cn1nc(C2CCCN2)c2c(C(=O)NCc3ccncc3)cc(C3CC3)nc21 (stereo not drawn) | -21.1%
O=C(NCc1ccc(Cl)nc1)c1cnn2c1CN(C(=O)c1ccccc1)CC2 | 0.165%
COCCNC(=O)c1cc(-c2ccc(OC)cc2)nc2onc(C3CCCN3)c12 (stereo not drawn) | -14.5%
CN1CC(=O)N(C2CCCNC2)Cc2c(NC3CCCCC3O)ncnc21 (stereo not drawn) | -26%
O=C1NCc2ccccc2CC12CCN(Cc1ccnc3ccccc13)C2 (stereo not drawn) | 12.1%
NC(Cc1ccccc1)C(=O)N1CCC2(CC1)CN(C(=O)c1ccc(Cl)cc1)CCO2 (stereo not drawn) | -6.02%
CN1CC(=O)N(C2CCNCC2)Cc2c1ncnc2N1CCCC1CO (stereo not drawn) | -27.7%
O=C1NCc2ccccc2CC12CCN(Cc1ccc(F)cc1O)C2 (stereo not drawn) | -3.81% [at 146 µM]
O=C1NCc2ccccc2CC12CCCN2Cc1cnc2ccccc2c1 (stereo not drawn) | -16.9%
Cc1ccc(CN2CCC3(Cc4ccccc4CNC3=O)C2)cc1C (stereo not drawn) | -25.1% [at 146 µM]
O=C(NC1CC1)c1cc(C2CC2)nc2onc(C3CCNCC3)c12 | -21.6% [at 146 µM]
CNC(c1ccccc1)c1ccccc1 | -18% [at 146 µM]
Cc1ccc(-c2ccccc2CN)cc1Cl | -12% [at 146 µM]
COc1ccc(CCNc2ncnc3c2CN(C2CCCNC2)C(=O)CN3C)cc1 (stereo not drawn) | -23%

Compound | activity change, negative = inhibition
CCNc1ncnc2c1CN(C1CCNC1)C(=O)CN2C (stereo not drawn) | -18.4% [at 146 µM]
COc1ccccc1-c1cccc(CN)c1 | 18.8% [at 233 µM]
Cc1ccc2nc(C3CCCN(Cc4ccccc4)C3)[nH]c(=O)c2c1 (stereo not drawn) | 2.64% [at 146 µM]
CNC1CCOc2ccccc21 (stereo not drawn) | -17.1% [at 146 µM]
O=C(O)c1cccc(-c2cnc3ccccc3c2)c1 | 2.07% [at 146 µM]
Cn1nc(C2CCNC2)c2c(C(=O)NC3CC3)cc(C3CC3)nc21 (stereo not drawn) | -0.11% [at 146 µM]
CCN1CCC(c2nc3ccc(F)cc3c(=O)[nH]2)CC1 | -2.36% [at 146 µM]
O=S(=O)(c1ccccc1)N1Cc2ccccc2CC2(CCN(Cc3cccnc3)C2)C1 (stereo not drawn) | -36.4%
CC(C)NC(=O)N1CCC(c2nnc3n2CCNC3)CC1 | 6.45% [at 146 µM]
O=C(c1ccccc1)N1CCCC2(CC(c3cccnc3)=NO2)C1 (stereo not drawn) | -15.9% [at 146 µM]
CSc1ccc(-c2ccc(C=O)cc2)cc1 | -27.8% [at 233 µM]
O=C(c1ccncc1)N1CCCC(c2nnc3n2CCNC3)C1 (stereo not drawn) | 11.3% [at 146 µM]
COc1ccc(CN2CCCC23Cc2ccccc2CNC3=O)cc1OC (stereo not drawn) | -13.2%
O=C1NCc2ccccc2CC12CCN(Cc1ccccc1OC(F)(F)F)C2 (stereo not drawn) | -5.04%
O=C1NCc2ccccc2CC12CCN(Cc1c(Cl)cncc1Cl)C2 (stereo not drawn) | 7.44%
Cc1ccc(C(=O)N2CCCC3(CC(c4cccnc4)=NO3)C2)cc1 (stereo not drawn) | -12.4% [at 146 µM]
COc1cccc(N2C(=O)NC(=NC3CCCC3)C23CCCN([S+](=O)([O-])c2ccccc2)C3)c1 (stereo not drawn) | -22.7%
O=C1NCc2ccccc2CC12CCCN2Cc1ccccc1Cl (stereo not drawn) | 4.31% [at 146 µM]
COc1ccc(CN2CCC3(CC(c4cccc(C(F)(F)F)c4)=NO3)C2)cc1 (stereo not drawn) | -15.6%
